Measurements from PubChem BioAssay (NCI).
Compounds without any hit were thinned out: in the full panel of roughly 83,000, 20% have a hit.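 Results are percent growth after 48 hours of single-concentration exposure. 100 means growth as in untreated cells, lower positive values show inhibition; negative values down to -100 show cell death.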 Unmarked numbers belong to inactive results. Activity calls are given as the source filed them. Rule for the calls: active = growth percent below 10; inactive = the rest.

Key:
Assay in all cases: NCI-60 one-dose screen, 48 h (100 = growth as untreated, 0 = no growth, -100 = all killed)
Settings in all cases: 10 µM unless noted
HCT-15 colon = test system: HCT-15 colon
HT29 colon = test system: HT29 colon
SNB-75 CNS = test system: SNB-75 CNS
SNB-19 CNS = test system: SNB-19 CNS
U251 CNS = test system: U251 CNS
PC-3 prostate = test system: PC-3 prostate
SK-MEL-5 melanoma = test system: SK-MEL-5 melanoma
UACC-62 melanoma = test system: UACC-62 melanoma
LOX IMVI melanoma = test system: LOX IMVI melanoma
SK-MEL-28 melanoma = test system: SK-MEL-28 melanoma
EKVX NSCLC = test system: EKVX NSCLC
SN12C renal = test system: SN12C renal
UO-31 renal = test system: UO-31 renal
TK-10 renal = test system: TK-10 renal
ACHN renal = test system: ACHN renal
CAKI-1 renal = test system: CAKI-1 renal
A498 renal = test system: A498 renal
CCRF-CEM leukemia = test system: CCRF-CEM leukemia
MOLT-4 leukemia = test system: MOLT-4 leukemia

Row | Compound | growth (HCT-15 colon) | growth (HT29 colon) | growth (SNB-75 CNS) | growth (SNB-19 CNS) | growth (U251 CNS) | growth (PC-3 prostate) | growth (SK-MEL-5 melanoma) | growth (UACC-62 melanoma) | growth (LOX IMVI melanoma) | growth (SK-MEL-28 melanoma) | growth (EKVX NSCLC) | growth (SN12C renal) | growth (UO-31 renal) | growth (TK-10 renal) | growth (ACHN renal) | growth (CAKI-1 renal) | growth (A498 renal) | growth (CCRF-CEM leukemia) | growth (MOLT-4 leukemia)
1 | Cn1cnc2c(F)c(Nc3ccc(Br)cc3F)c(C(=O)NOCCO)cc21 | 62% | 6.34% (active) | 86.1% | 51.3% | 51.5% | 93% | 45.5% | -8.58% (active) | 29.6% | -3.38% (active) | 54% | 56.2% | 48.8% | 50.5% | 57.6% | 45.9% | -28.4% (active) | 73.8% | 72.9%
2 | O=C(Nc1ccc(-c2ccnc(Nc3ccc(N4CCOCC4)cc3)n2)cc1)[C@@H]1CCCN1 | 23.3% | 18.6% | -1.55% (active) | 83.4% | 51.4% | 61.2% | 49.2% | 68.5% | 30.4% | 54.5% | 71.7% | 45.6% | 26.5% | 71.6% | 44.1% | 29.9% | 26.2% | 28.1% | 21.7%
3 | O=C(NOCCO)c1cc(CN2OCCCC2=O)c(F)c(F)c1Nc1ccc(I)cc1F | 50.6% | 8.15% (active) | 71.5% | 51.8% | 40.6% | 99.3% | 45.7% | 4% (active) | 19.4% | 3.09% (active) | 46% | 49.5% | 15% | 36.4% | 49.5% | 40.8% | -33% (active) | 101% | 76.6%
4 | Cc1c(N)ccc(-c2ccc(N)c(C)c2S(=O)(=O)O)c1S(=O)(=O)O | 111% | 111% | 101% | 112% | 106% | 98.4% | 110% | 105% | 98.6% | 115% | 111% | 106% | 88% | 98.6% | 108% | 116% | 100% | 102% | 102%
5 | Cc1cn(-c2cc(NC(=O)c3ccc(C)c(Nc4nccc(-c5cccnc5)n4)c3)cc(C(F)(F)F)c2)cn1 | 22.8% | 17.4% | 55.7% | 69.9% | 37.5% | 26% | -22.5% (active) | 9.88% (active) | 44.1% | -27.1% (active) | 69.6% | 66.9% | -3.45% (active) | 75.1% | 55.8% | 50.6% | 82.2% | 36.2% | 42.9%
6 | CCCCCc1ccc(C)cc1OC(=O)CCl | 110% | 100% | 90% | 105% | 101% | 88.4% | 103% | 113% | 106% | 113% | 117% | 110% | 66.9% | 105% | 105% | 91.7% | 105% | 102% | 102%
7 | COc1cc(OC)c(/C=C/S(=O)(=O)Cc2ccc(OC)c(NCC(=O)O)c2)c(OC)c1 | 11.8% | 0.285% (active) | 18.2% | 29.4% | 11.4% | 21.9% | -12.1% (active) | 37.4% | 16% | 65.9% | 27.3% | 34% | 36.3% | 49.7% | 30.2% | 18.2% | -4.03% (active) | 16.2% | 14.5%
8 | Cc1cc(Nc2ncc(Cl)c(Nc3ccccc3S(=O)(=O)C(C)C)n2)c(OC(C)C)cc1C1CCNCC1 | -86.4% (active) | -88.1% (active) | -98.1% (active) | -94.9% (active) | -100% (active) | -92.2% (active) | -98.9% (active) | -95.1% (active) | -90.7% (active) | -99.3% (active) | -87.6% (active) | -87.2% (active) | -96.4% (active) | -96.1% (active) | -100% (active) | -99.5% (active) | 40.2% | -47.5% (active) | -59.9% (active)
9 | Cc1cc2c(F)c(Oc3ncnn4cc(OC[C@@H](C)OC(=O)[C@H](C)N)c(C)c34)ccc2[nH]1 | 38.6% | 6.32% (active) | 55.6% | 51.8% | 44.8% | 54.5% | 42.6% | 2.73% (active) | 26.5% | 10.5% | 61.2% | 55.6% | 36.3% | 35.6% | 46.8% | 48.8% | 21.7% | 45.4% | 48.3%
10 | O=C(Cn1cncn1)Nc1ccc(-c2nc3ccccc3s2)cc1 | 101% | 105% | 92.1% | 93% | 90% | 85.8% | 86.7% | 95.2% | 99.3% | 111% | 90.2% | 95.1% | 76.9% | 106% | 110% | 93.8% | 88.4% | 105% | 91.9%
11 | COc1cc2c(Oc3ccc(NC(=O)C4(C(=O)Nc5ccc(F)cc5)CC4)cc3F)ccnc2cc1OCCCN1CCOCC1 | -26% (active) | -59.2% (active) | -96.9% (active) | 10.6% | -57.8% (active) | 7.39% (active) | -96.1% (active) | -67.8% (active) | -89.5% (active) | -78.2% (active) | 25.9% | 14.5% | -74.4% (active) | -5.46% (active) | -4.14% (active) | -69% (active) | -92.4% (active) | -3.58% (active) | -9.06% (active)
